Data: PubChem BioAssay AID1159580 (chemical genetic matrix, 2015)
In all, about 5,500 compounds went through this assay and about 2,000 (36%) were called active. Roughly 18% stayed inconclusive and do not appear here. Rule as the data show it: active = normalized growth mostly below about 0.91 (no sharp cut-off); inconclusive = no clear call, values can overlap the other calls; inactive = mostly above about 0.92. This is one part of the list.

Assay: chemical genetic growth profiling, strain panel (AID 1159580);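 also: tested at 20 µM; growth read once vehicle control cultures reached saturation at 30 °C; 1 = growth at the plate median or of vehicle wells; lower values mean less growth of the strain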
Settings: growth OD

Measured: normalized growth

CC(C)(C)NCC(O)COc1cccc2c1C[C@H](O)[C@H](O)C2 (stereo not given in full)
inactive: S. cerevisiae deletion strains, locus YJR075W, strain HOC1, active compounds read low 1 | S. cerevisiae deletion strains, locus YKL009W, strain mrt4, active compounds read low 0.972 | S. cerevisiae deletion strains, locus YKL068W, active compounds read low 0.986 | S. cerevisiae deletion strains, locus YKL085W, strain MDH1 (second series), active compounds read low 0.99 | S. cerevisiae deletion strains, locus YKL085W, strain MDH1, active compounds read low 0.99 | S. cerevisiae deletion strains, locus YKL160W, strain elf1, active compounds read low 1.01 | S. cerevisiae deletion strains, locus YKL190W, strain CNB1, active compounds read low 0.993 | S. cerevisiae deletion strains, locus YKR001C, strain vps1, active compounds read low 1 | S. cerevisiae deletion strains, locus YKR026C, strain gcn3, active compounds read low 1.01 | S. cerevisiae deletion strains, locus YKR091W, strain srl3, active compounds read low 0.993 | S. cerevisiae deletion strains, locus YLL001W, strain dnm1, active compounds read low 1.01 | S. cerevisiae deletion strains, locus YLL026W, active compounds read low 1.01 | S. cerevisiae deletion strains, locus YLL041C, strain sdh2, active compounds read low 1 | S. cerevisiae deletion strains, locus YLR027C, strain aat2, active compounds read low 1 | S. cerevisiae deletion strains, locus YLR039C, strain RIC1, active compounds read low 0.973 | S. cerevisiae deletion strains, locus YLR058C, strain SHM2, active compounds read low 0.997 | S. cerevisiae deletion strains, locus YLR102C, strain apc9, active compounds read low 0.992 | S. cerevisiae deletion strains, locus YLR113W, strain HOG1, active compounds read low 1.05 | S. cerevisiae deletion strains, locus YLR221C, strain rsa3, active compounds read low 1 | S. cerevisiae deletion strains, locus YLR258W, strain gsy2, active compounds read low 0.998 | S. cerevisiae deletion strains, locus YLR262C, strain YPT6 (second series), active compounds read low 1.01 | S. cerevisiae deletion strains, locus YLR262C, strain YPT6, active compounds read low 0.928 | S. cerevisiae deletion strains, locus YLR268W, strain sec22, active compounds read low 0.994 | S. cerevisiae deletion strains, locus YLR320W, strain mms22, active compounds read low 1.02 | S. cerevisiae deletion strains, locus YLR330W, strain CHS5, active compounds read low 0.986 | S. cerevisiae deletion strains, locus YLR342W, strain FKS1 (second series), active compounds read low 0.993 | S. cerevisiae deletion strains, locus YLR342W, strain FKS1, active compounds read low 1.01 | S. cerevisiae deletion strains, locus YLR357W, strain rsc2, active compounds read low 1.01 | S. cerevisiae deletion strains, locus YLR370C, strain arc18, active compounds read low 1.02 | S. cerevisiae deletion strains, locus YLR371W, strain rom2, active compounds read low 0.994 | S. cerevisiae deletion strains, locus YLR384C, strain iki3, active compounds read low 1.02 | S. cerevisiae deletion strains, locus YLR418C, strain cdc73, active compounds read low 0.946 | S. cerevisiae deletion strains, locus YML016C, strain PPZ1, active compounds read low 1 | S. cerevisiae deletion strains, locus YML032C, strain rad52, active compounds read low 0.999 | S. cerevisiae deletion strains, locus YML120C, strain ndi1, active compounds read low 1.01 | S. cerevisiae deletion strains, locus YML124C, strain tub3, active compounds read low 0.995 | S. cerevisiae deletion strains, locus YMR058W, strain fet3, active compounds read low 1.01 | S. cerevisiae deletion strains, locus YMR078C, strain ctf18, active compounds read low 0.982 | S. cerevisiae deletion strains, locus YMR125W, strain sto1, active compounds read low 1.01 | S. cerevisiae deletion strains, locus YMR129W, active compounds read low 1.01 | S. cerevisiae deletion strains, locus YMR205C, strain PFK2, active compounds read low 1.02 | S. cerevisiae deletion strains, locus YMR223W, strain ubp8, active compounds read low 0.964 | S. cerevisiae deletion strains, locus YMR231W, strain pep5, active compounds read low 0.998 | S. cerevisiae deletion strains, locus YMR263W, strain SAP30, active compounds read low 1.02 | S. cerevisiae deletion strains, locus YMR307W, strain GAS1, active compounds read low 0.959 | S. cerevisiae deletion strains, locus YNL067W, strain RPL9B, active compounds read low 1.02 | S. cerevisiae deletion strains, locus YNL071W, strain lat1, active compounds read low 0.999 | S. cerevisiae deletion strains, locus YNL128W, strain TEP1, active compounds read low 0.988 | S. cerevisiae deletion strains, locus YNL183C, strain NPR1, active compounds read low 1 | S. cerevisiae deletion strains, locus YNL209W, strain ssb2, active compounds read low 0.994 | S. cerevisiae deletion strains, locus YNL233W, strain BNI4, active compounds read low 1.04 | S. cerevisiae deletion strains, locus YNL248C, strain rpa49, active compounds read low 1.01 | S. cerevisiae deletion strains, locus YNL250W, strain rad50, active compounds read low 0.972 | S. cerevisiae deletion strains, locus YNL271C, strain bni1, active compounds read low 0.988 | S. cerevisiae deletion strains, locus YNL298W, strain CLA4, active compounds read low 0.983 | S. cerevisiae deletion strains, locus YNL307C, strain MCK1, active compounds read low 0.986 | S. cerevisiae deletion strains, locus YNL322C, strain KRE1 (second series), active compounds read low 1.01 | S. cerevisiae deletion strains, locus YNL322C, strain KRE1, active compounds read low 0.992 | S. cerevisiae deletion strains, locus YNR049C, strain mso1, active compounds read low 1.01 | S. cerevisiae deletion strains, locus YNR052C, strain pop2, active compounds read low 0.989 | S. cerevisiae deletion strains, locus YOL006C, strain TOP1, active compounds read low 1.05 | S. cerevisiae deletion strains, locus YOL012C, strain htz1 1.13 | S. cerevisiae deletion strains, locus YOL147C, strain pex11, active compounds read low 0.992 | S. cerevisiae deletion strains, locus YOR001W, strain rrp6, active compounds read low 1 | S. cerevisiae deletion strains, locus YOR061W, strain CKA2, active compounds read low 1 | S. cerevisiae deletion strains, locus YOR069W, strain VPS5, active compounds read low 0.999 | S. cerevisiae deletion strains, locus YOR070C, strain gyp1, active compounds read low 1 | S. cerevisiae deletion strains, locus YOR080W, strain dia2, active compounds read low 1.01 | S. cerevisiae deletion strains, locus YOR083W, strain WHI5, active compounds read low 1 | S. cerevisiae deletion strains, locus YOR106W, strain vam3, active compounds read low 1.02 | S. cerevisiae deletion strains, locus YOR136W, strain idh2, active compounds read low 0.994 | S. cerevisiae deletion strains, locus YOR144C, strain elg1, active compounds read low 0.999 | S. cerevisiae deletion strains, locus YOR184W, strain ser1, active compounds read low 0.974 | S. cerevisiae deletion strains, locus YOR231W, strain MKK1, active compounds read low 1.06 | S. cerevisiae deletion strains, locus YOR265W, strain rbl2, active compounds read low 1.01 | S. cerevisiae deletion strains, locus YOR270C, strain vph1, active compounds read low 1.01 | S. cerevisiae deletion strains, locus YOR290C, strain snf2, active compounds read low 1.01 | S. cerevisiae deletion strains, locus YOR316C, strain cot1, active compounds read low 0.985 | S. cerevisiae deletion strains, locus YPL051W, strain arl3, active compounds read low 1 | S. cerevisiae deletion strains, locus YPL078C, strain atp4, active compounds read low 1 | S. cerevisiae deletion strains, locus YPL106C, strain sse1, active compounds read low 1.01 | S. cerevisiae deletion strains, locus YPL240C, strain hsp82, active compounds read low 0.997 | S. cerevisiae deletion strains, locus YPL241C, strain CIN2, active compounds read low 0.987 | S. cerevisiae deletion strains, locus YPL256C, strain CLN2, active compounds read low 1.02 | S. cerevisiae deletion strains, locus YPR119W, strain clb2, active compounds read low 0.996 | S. cerevisiae deletion strains, locus YPR141C, strain kar3, active compounds read low 0.994 | S. cerevisiae deletion strains, locus YPR163C, strain tif3, active compounds read low 0.991 | S. cerevisiae deletion strains, locus YPR167C, strain met16, active compounds read low 0.987 | S. cerevisiae deletion strains, strain wtn01, active compounds read low 0.983 | S. cerevisiae strains, strain wild type, active compounds read low 0.998
